Laboratory results taken from the OligoGym collection.
Further: reference of the scale not given here.

Each sequence was assayed against ZNF599 (assay: pooled miR-30 sensor sort-seq; sequence = guide strand). Conditions: shRNA.
TAAATGCATGTTAACCACCAGG gave a sensor-assay potency score (higher = more potent) of -1.03.
TATGGGTCCTCTTATGTCGGAT showed a sensor-assay potency score (higher = more potent) of -0.578.
For TTCTCTACAAACATAGGGCTTC, the sensor-assay potency score (higher = more potent) was 0.194.
For TTGCACATTCTTTGCACTCCAA, the sensor-assay potency score (higher = more potent) was -0.563.
AATCTCTTGAGGATCTCTGTGC gave a sensor-assay potency score (higher = more potent) of -0.218.
With TGAATCTTTAATATAATTCTTT the sensor-assay potency score (higher = more potent) was -0.316.
TTGAGAGTCACACTCATGGAGA gave a sensor-assay potency score (higher = more potent) of -0.714.
Work on TTAGCTTTTCCTCATCTCTAGC yielded a sensor-assay potency score (higher = more potent) of -0.541.
Sequence TTGTGGAGTGACTCGTTCCTGT has a sensor-assay potency score (higher = more potent) of -0.347.
For TTCCACATTCTCTACAAACATA, the sensor-assay potency score (higher = more potent) was -1.71.
In the case of TTATTTTAAAATATGCTTGAGA, the sensor-assay potency score (higher = more potent) is reported as -0.0715.

The sequences below were run against ZNF609 in the same assay as above. Conditions: shRNA.
TTGCAGTCACTACTTGTGCTTT showed a sensor-assay potency score (higher = more potent) of -0.589.
In the case of TTTCTGTCCAGAACAGTGGGTT, the sensor-assay potency score (higher = more potent) is reported as 0.109.
TTGGAGAATAGTAACTCTCAAA was tested, and the sensor-assay potency score (higher = more potent) was -1.39.
With TTTGTGAGACAGATGCACCGTT the sensor-assay potency score (higher = more potent) was 0.735.
TAAACATATGTCCACATCCGGG showed a sensor-assay potency score (higher = more potent) of -1.36.
TATTGGATCCATCTCTGCCTGT was tested, and the sensor-assay potency score (higher = more potent) was -0.575.
For TCTTTTTCCATACACTTCCTTT, the sensor-assay potency score (higher = more potent) was -0.591.
TGAAACTGTAGATCTTGTCGGC gave a sensor-assay potency score (higher = more potent) of 0.618.
TATCGTGGGAGACTTGCTCTTG showed a sensor-assay potency score (higher = more potent) of -0.437.
Work on TGATTTGACACTGTCTACCTTG yielded a sensor-assay potency score (higher = more potent) of 0.639.
With TTGACTTTCTTTAGCAGGCGAC the sensor-assay potency score (higher = more potent) was -0.497.
Work on TTGACATCCTCAGAAGTGCTGC yielded a sensor-assay potency score (higher = more potent) of 0.188.

The sequences below were run against ZNF630 in the same assay as above. Conditions: shRNA.
TAAGTCTGAATTAGACTTCAAG was tested, and the sensor-assay potency score (higher = more potent) was -0.977.
With TTATAATTTAGTAAGTCTGAAT the sensor-assay potency score (higher = more potent) was -1.16.
For TAATTAGATGTGACTTCTGGGA, the sensor-assay potency score (higher = more potent) was -0.376.
For TTGCTTATGACTGAGAACTTTT, the sensor-assay potency score (higher = more potent) was -0.853.
With TTGGACACTCAAAACACTCATA the sensor-assay potency score (higher = more potent) was -0.509.
Work on TATAATTAGATGTGACTTCTGG yielded a sensor-assay potency score (higher = more potent) of 0.548.
In the case of TTCCATACTTAGTACATTCATA, the sensor-assay potency score (higher = more potent) is reported as -0.904.
ACACATACTACAAACATTGGGT was tested, and the sensor-assay potency score (higher = more potent) was -0.0412.
TAGAATGAGATGTGACTTCAGG gave a sensor-assay potency score (higher = more potent) of -0.186.
Sequence TTTCACATTGACTATCTCCATA has a sensor-assay potency score (higher = more potent) of -0.895.
For ATACTTAGTACATTCATAGGGT, the sensor-assay potency score (higher = more potent) was 0.067.
TTCTTTCTTGCATAGCTCCTGT gave a sensor-assay potency score (higher = more potent) of 0.0285.

These sequences were tested against ZNF653 in the same assay as above. Conditions: shRNA.
With TTTGTCACTGTCAGGGTCTGAG the sensor-assay potency score (higher = more potent) was -0.472.
With TTGGCGTCGCTCCAGCCGCTGC the sensor-assay potency score (higher = more potent) was -1.56.
With TTGTACTGCACCTCCGCAGTGT the sensor-assay potency score (higher = more potent) was -0.237.
